Assay results: ChEMBL document CHEMBL2218924, “A broad activity screen in support of a chemogenomic map for kinase signalling research and drug discovery” (Biochem J, 2013)

Experiments:
[1] = target: T1, Serine/threonine-protein kinase 3 (Homo sapiens) (UniProt Q13188); conditions: at 1 µM
T1 sequence (whole entry): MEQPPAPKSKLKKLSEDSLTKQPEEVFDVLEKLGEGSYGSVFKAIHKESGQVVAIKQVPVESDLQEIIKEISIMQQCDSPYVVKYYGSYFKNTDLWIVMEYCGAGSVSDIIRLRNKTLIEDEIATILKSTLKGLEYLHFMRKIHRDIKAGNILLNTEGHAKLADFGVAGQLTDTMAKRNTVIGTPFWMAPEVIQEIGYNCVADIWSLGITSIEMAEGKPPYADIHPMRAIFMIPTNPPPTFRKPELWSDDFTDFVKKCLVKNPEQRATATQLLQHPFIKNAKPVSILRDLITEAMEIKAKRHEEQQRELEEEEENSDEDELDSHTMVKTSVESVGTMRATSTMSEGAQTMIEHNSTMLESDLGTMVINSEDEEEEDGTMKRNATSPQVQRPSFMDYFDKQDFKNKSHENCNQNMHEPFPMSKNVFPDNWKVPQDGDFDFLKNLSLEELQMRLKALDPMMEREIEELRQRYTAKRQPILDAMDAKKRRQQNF

[2] = target: Serine/threonine-protein kinase 24 (Homo sapiens) (UniProt Q9Y6E0); conditions: at 1 µM
Chain of Serine/threonine-protein kinase 24 (Homo sapiens) (Q9Y6E0 whole entry, looked up): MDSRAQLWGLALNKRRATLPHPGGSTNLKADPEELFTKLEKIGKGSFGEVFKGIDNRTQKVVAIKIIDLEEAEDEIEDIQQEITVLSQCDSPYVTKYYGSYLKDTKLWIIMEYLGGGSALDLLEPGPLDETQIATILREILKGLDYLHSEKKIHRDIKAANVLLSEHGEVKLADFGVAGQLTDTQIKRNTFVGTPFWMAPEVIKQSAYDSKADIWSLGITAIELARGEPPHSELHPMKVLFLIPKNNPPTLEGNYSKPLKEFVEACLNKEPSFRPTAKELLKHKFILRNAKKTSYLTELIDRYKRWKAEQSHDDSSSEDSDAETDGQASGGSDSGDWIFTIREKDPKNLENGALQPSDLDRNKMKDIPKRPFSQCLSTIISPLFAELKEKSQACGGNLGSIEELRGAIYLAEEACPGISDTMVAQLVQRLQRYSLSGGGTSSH

[3] = target: Serine/threonine-protein kinase 24 (Homo sapiens) (UniProt Q9Y6E0); conditions: at 10 µM
[4] = target: T2, Tyrosine-protein kinase Mer (Homo sapiens) (UniProt Q12866); conditions: at 1 µM
T2 sequence (whole entry): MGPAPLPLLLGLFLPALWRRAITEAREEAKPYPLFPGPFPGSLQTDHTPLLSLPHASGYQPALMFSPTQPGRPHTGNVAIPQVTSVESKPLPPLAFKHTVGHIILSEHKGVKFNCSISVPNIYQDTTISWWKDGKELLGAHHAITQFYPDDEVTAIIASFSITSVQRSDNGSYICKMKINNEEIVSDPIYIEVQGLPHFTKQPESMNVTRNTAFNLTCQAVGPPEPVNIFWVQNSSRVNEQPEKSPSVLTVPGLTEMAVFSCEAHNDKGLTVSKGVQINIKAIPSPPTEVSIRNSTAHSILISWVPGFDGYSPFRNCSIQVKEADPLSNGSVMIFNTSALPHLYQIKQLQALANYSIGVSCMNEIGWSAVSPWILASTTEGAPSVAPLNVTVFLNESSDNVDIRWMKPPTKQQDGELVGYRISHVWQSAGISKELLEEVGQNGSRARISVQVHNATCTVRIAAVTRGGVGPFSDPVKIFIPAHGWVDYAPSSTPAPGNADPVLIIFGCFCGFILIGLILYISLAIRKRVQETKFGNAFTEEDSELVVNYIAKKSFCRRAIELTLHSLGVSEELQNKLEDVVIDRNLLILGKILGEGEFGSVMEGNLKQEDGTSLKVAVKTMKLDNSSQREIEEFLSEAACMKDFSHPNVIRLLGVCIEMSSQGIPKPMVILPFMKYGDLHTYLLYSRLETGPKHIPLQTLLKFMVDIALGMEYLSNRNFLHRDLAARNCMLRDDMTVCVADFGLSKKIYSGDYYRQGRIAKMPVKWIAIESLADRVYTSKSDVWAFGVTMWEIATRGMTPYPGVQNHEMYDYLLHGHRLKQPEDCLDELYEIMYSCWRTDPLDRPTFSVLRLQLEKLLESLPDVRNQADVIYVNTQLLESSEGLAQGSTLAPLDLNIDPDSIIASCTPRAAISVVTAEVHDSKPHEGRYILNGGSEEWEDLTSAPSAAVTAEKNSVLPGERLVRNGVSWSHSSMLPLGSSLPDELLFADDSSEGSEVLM

[5] = target: T2, Tyrosine-protein kinase Mer (Homo sapiens); conditions: at 10 µM
[6] = target: Hepatocyte growth factor receptor (Homo sapiens) (UniProt P08581); conditions: at 1 µM
Chain of Hepatocyte growth factor receptor (Homo sapiens) (P08581 whole entry): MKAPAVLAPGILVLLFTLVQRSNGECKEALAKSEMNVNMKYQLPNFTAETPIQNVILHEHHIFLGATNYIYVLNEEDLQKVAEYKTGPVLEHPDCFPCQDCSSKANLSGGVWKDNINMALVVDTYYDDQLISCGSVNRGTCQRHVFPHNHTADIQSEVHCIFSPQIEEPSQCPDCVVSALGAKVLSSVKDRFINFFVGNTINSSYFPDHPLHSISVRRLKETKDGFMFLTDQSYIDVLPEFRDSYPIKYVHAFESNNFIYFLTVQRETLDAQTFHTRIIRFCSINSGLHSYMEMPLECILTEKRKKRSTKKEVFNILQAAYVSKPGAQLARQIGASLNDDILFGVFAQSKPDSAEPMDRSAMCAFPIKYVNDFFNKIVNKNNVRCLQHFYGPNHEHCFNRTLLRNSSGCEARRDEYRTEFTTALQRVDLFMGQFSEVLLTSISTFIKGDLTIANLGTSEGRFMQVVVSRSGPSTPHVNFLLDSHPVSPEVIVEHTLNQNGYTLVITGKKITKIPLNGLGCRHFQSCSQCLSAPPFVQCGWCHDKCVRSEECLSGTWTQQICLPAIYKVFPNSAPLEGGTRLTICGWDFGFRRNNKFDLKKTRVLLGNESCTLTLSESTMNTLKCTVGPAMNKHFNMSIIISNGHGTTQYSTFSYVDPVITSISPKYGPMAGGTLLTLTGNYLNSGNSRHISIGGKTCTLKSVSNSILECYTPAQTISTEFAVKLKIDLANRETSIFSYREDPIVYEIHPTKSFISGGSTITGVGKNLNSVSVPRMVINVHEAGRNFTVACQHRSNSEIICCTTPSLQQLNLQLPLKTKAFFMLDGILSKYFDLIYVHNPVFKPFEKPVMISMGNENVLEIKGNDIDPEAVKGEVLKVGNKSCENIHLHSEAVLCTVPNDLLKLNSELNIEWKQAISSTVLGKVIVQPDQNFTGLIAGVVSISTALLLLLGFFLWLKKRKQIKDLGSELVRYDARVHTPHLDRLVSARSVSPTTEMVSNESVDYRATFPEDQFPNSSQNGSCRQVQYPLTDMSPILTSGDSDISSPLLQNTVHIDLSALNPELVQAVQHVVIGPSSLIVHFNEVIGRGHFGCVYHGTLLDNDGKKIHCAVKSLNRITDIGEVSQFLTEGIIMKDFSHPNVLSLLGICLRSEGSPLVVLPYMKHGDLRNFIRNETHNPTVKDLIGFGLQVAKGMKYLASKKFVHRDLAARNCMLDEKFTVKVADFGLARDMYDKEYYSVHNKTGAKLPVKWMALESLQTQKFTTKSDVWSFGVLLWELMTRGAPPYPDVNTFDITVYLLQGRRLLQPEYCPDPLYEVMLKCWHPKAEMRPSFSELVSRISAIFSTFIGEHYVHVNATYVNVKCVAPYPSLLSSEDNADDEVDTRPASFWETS

[7] = target: Hepatocyte growth factor receptor (Homo sapiens) (UniProt P08581); conditions: at 10 µM
[8] = target: MAP kinase-interacting serine/threonine-protein kinase 2 (Homo sapiens) (UniProt Q9HBH9); conditions: at 1 µM
Chain of MAP kinase-interacting serine/threonine-protein kinase 2 (Homo sapiens) (Q9HBH9 whole entry, looked up): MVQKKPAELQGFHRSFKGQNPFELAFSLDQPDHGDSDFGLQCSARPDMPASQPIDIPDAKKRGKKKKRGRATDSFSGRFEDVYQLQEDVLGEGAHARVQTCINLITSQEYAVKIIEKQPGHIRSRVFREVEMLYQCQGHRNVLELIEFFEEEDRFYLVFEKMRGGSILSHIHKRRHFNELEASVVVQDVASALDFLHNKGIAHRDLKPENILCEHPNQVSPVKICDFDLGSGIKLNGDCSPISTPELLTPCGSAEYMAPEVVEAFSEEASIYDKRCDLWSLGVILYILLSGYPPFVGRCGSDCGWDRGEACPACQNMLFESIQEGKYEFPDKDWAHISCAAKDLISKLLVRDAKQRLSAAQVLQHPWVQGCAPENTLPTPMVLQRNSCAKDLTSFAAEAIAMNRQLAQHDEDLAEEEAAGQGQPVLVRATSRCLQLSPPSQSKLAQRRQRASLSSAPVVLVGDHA

[9] = target: MAP kinase-interacting serine/threonine-protein kinase 2 (Homo sapiens) (UniProt Q9HBH9); conditions: at 10 µM
[10] = target: T3, Muscle, skeletal receptor tyrosine-protein kinase (Homo sapiens) (UniProt O15146); conditions: at 1 µM
T3 sequence (whole entry): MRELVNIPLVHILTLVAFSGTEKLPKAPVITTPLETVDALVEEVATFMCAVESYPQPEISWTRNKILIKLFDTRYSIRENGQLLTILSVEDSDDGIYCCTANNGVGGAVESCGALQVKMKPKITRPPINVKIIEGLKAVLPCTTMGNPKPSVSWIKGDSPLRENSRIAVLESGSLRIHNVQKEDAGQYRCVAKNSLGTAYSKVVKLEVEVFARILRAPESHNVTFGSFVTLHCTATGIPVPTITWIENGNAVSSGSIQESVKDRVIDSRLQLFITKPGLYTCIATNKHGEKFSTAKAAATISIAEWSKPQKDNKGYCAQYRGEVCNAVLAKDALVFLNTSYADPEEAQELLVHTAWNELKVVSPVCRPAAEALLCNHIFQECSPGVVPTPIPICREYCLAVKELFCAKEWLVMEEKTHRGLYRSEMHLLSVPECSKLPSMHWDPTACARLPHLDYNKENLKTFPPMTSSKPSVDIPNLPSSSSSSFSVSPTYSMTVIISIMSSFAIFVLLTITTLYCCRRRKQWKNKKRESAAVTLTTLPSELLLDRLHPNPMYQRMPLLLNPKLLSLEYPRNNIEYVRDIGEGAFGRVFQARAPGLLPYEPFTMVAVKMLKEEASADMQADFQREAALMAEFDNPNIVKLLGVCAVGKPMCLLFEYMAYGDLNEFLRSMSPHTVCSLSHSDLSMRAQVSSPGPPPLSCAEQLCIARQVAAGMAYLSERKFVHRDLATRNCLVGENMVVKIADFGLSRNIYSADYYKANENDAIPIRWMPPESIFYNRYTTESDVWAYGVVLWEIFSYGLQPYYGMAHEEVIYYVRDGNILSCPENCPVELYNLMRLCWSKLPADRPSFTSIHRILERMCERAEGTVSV

[11] = target: T3, Muscle, skeletal receptor tyrosine-protein kinase (Homo sapiens); conditions: at 10 µM
[12] = target: T4, Serine/threonine-protein kinase Nek11 (Homo sapiens) (UniProt Q8NG66); conditions: at 1 µM
T4 sequence (whole entry): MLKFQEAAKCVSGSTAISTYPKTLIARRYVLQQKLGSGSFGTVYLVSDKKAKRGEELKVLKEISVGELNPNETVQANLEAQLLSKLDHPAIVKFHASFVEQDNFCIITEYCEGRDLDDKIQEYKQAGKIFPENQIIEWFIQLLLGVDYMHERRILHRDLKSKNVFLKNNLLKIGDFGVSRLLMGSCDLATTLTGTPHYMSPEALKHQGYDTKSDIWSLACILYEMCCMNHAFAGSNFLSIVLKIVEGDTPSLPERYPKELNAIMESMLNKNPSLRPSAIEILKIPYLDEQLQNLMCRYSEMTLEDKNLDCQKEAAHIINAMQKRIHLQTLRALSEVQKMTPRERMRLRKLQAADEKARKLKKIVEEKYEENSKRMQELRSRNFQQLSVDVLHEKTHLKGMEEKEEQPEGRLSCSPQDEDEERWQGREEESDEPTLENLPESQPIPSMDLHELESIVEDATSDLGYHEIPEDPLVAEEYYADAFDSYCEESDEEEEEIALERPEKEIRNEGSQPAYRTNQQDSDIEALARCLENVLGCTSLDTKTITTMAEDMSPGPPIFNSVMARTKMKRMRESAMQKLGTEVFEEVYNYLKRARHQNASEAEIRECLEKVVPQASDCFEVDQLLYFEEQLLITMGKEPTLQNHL

[13] = target: T4, Serine/threonine-protein kinase Nek11 (Homo sapiens); conditions: at 10 µM
[14] = target: T5, Serine/threonine-protein kinase Nek2 (Homo sapiens) (UniProt P51955); conditions: at 1 µM
T5 sequence (whole entry): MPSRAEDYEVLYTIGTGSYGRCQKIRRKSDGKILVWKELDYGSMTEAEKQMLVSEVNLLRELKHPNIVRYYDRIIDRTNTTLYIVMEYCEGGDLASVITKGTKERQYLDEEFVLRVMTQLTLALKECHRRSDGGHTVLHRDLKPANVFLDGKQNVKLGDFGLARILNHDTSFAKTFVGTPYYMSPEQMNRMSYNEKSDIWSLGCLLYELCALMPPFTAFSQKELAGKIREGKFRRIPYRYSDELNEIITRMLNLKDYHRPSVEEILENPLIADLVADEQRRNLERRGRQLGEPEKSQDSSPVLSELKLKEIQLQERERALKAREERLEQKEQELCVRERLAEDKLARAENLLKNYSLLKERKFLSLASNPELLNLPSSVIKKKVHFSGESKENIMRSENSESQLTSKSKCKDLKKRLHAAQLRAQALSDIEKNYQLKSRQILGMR

[15] = target: T5, Serine/threonine-protein kinase Nek2 (Homo sapiens); conditions: at 10 µM
[16] = target: T6, Serine/threonine-protein kinase Nek3 (Homo sapiens) (UniProt P51956); conditions: at 1 µM
T6 sequence (whole entry): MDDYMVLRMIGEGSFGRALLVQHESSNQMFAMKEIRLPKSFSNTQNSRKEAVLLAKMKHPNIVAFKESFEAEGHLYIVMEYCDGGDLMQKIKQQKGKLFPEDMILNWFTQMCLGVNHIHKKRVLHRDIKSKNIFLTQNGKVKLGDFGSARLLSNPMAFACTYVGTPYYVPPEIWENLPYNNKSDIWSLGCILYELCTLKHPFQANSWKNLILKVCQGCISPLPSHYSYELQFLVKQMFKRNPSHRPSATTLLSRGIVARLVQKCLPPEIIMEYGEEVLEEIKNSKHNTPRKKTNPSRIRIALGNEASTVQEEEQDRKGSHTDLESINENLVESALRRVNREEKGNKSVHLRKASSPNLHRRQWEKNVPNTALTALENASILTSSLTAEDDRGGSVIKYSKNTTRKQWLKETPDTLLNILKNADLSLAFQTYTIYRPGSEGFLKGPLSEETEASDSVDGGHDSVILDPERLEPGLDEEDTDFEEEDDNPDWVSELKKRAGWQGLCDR

[17] = target: T6, Serine/threonine-protein kinase Nek3 (Homo sapiens); conditions: at 10 µM
[18] = target: Serine/threonine-protein kinase tousled-like 2 (Homo sapiens) (UniProt Q86UE8); conditions: at 1 µM
Chain of Serine/threonine-protein kinase tousled-like 2 (Homo sapiens) (Q86UE8 whole entry, looked up): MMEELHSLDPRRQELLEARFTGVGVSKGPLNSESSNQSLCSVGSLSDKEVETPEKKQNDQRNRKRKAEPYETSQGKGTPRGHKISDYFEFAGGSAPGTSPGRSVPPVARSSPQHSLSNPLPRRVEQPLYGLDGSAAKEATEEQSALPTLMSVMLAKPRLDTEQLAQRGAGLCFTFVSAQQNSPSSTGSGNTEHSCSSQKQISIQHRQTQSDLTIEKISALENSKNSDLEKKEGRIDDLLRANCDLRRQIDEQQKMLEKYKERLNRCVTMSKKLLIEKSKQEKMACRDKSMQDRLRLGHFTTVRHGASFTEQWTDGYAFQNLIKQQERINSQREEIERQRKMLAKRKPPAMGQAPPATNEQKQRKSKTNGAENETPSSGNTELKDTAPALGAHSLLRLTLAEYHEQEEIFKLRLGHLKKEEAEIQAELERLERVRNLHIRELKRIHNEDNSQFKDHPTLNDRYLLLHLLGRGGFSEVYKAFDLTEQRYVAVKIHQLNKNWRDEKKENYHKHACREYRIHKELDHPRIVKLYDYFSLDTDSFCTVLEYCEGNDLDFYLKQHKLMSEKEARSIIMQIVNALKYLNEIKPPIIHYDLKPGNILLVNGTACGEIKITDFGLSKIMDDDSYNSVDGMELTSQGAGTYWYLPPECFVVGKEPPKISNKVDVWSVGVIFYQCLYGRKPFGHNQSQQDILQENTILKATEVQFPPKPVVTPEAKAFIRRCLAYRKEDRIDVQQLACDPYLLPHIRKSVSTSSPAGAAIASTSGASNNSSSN

[19] = target: Serine/threonine-protein kinase tousled-like 2 (Homo sapiens) (UniProt Q86UE8); conditions: at 10 µM
[20] = target: T1, Serine/threonine-protein kinase 3 (Homo sapiens); conditions: at 10 µM

| SMILES | residual activity [1] | residual activity [2] | residual activity [3] | residual activity [4] | residual activity [5] | residual activity [6] | residual activity [7] | residual activity [8] | residual activity [9] | residual activity [10] | residual activity [11] | residual activity [12] | residual activity [13] | residual activity [14] | residual activity [15] | residual activity [16] | residual activity [17] | residual activity [18] | residual activity [19] | residual activity [20] |
| --- | --- | --- | --- | --- | --- | --- | --- | --- | --- | --- | --- | --- | --- | --- | --- | --- | --- | --- | --- | --- |
| CN(C)c1ccc(/C=C2\C(=O)Nc3ccccc32)cc1 | 108% | 66% | 49% | 51% | 36% | 112% | 107% | 107% | 95% | 94% | 25% | 90% | 90% | 94% | 113% | 111% | 75% | 98% | 97% | – |
| Cn1nc2c3c(cccc31)C(=O)c1ccccc1-2 | 97% | 74% | 69% | 53% | 21% | – | 84% | 81% | 72% | 75% | 81% | 48% | 55% | 95% | 84% | 74% | 91% | 95% | – | – |
| Cc1ccc(S(=O)(=O)/C=C/C#N)cc1 | 99% | 86% | 88% | 101% | 108% | 96% | 123% | 98% | 101% | 85% | 96% | 72% | 81% | 97% | 90% | 90% | 98% | 87% | 89% | 95% |
